# In the supplement of paper PMC8975748:
# Counter-ions that a name gives are not always drawn. ± gives the standard deviation of the averaged measurements.
# Columns and labels:
# [1] = system: Saccharomyces cerevisiae BY4741 SeMeCo community; assay: mean cell size (pixel area) (pixels); higher = larger cells; settings: 10 µM; 24 h; SM minimal medium
# Outline: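 Mean cell pixel area per well was determined by automated confocal microscopy with Harmony analysis of paraformaldehyde-fixed cells. The cells, a Saccharomyces cerevisiae BY4741 community of four plasmids that each complement one auxotrophy and carry a fluorescent marker, were incubated for 24 h with drug at a final 10 µM in SM medium in 384-well plates. Numbers are averaged over 3 replicates. Same SeMeCo high-content imaging drug screen: Selleck FDA-approved drugs at 10 µM, 24 h in SM medium, 384-well plates, 3 replicates.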
# [2] = system: Saccharomyces cerevisiae BY4741 SeMeCo community; assay: z-score of prototroph abundance vs DMSO median; higher = larger share of this subpopulation than in DMSO controls; settings: 10 µM; 24 h; SM minimal medium; subpopulation (auxotrophy): Prototroph
# Outline: (§1)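 Scoring was based on each subpopulation's abundance, expressed as a z-score against the vehicle-well median. A Saccharomyces cerevisiae BY4741 community with four plasmids, each restoring one auxotrophy and encoding a distinct fluorescent protein, was pre-grown overnight to OD600 1.0, diluted to 0.3, and added at 70 µl to 384-well plates acoustically predosed with library drugs (10 µM final). It then grew 24 h in minimal SM medium before paraformaldehyde fixation and automated confocal microscopy, with single-auxotroph fluorescent strains setting thresholds and autofluorescence correction.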
# [3] = system: Saccharomyces cerevisiae BY4741 SeMeCo community; assay: z-score of subpopulation abundance vs DMSO median, subpopulation auxotrophic for M; higher = larger share of this subpopulation than in DMSO controls; settings: 10 µM; 24 h; SM minimal medium; subpopulation (auxotrophy): M
# Outline: as §1
# [4] = system: Saccharomyces cerevisiae BY4741 SeMeCo community; assay: z-score of subpopulation abundance vs DMSO median, subpopulation auxotrophic for L; higher = larger share of this subpopulation than in DMSO controls; settings: 10 µM; 24 h; SM minimal medium; subpopulation (auxotrophy): L
# Outline: as §1
# [5] = system: Saccharomyces cerevisiae BY4741 SeMeCo community; assay: z-score of subpopulation abundance vs DMSO median, subpopulation auxotrophic for U; higher = larger share of this subpopulation than in DMSO controls; settings: 10 µM; 24 h; SM minimal medium; subpopulation (auxotrophy): U
# Outline: as §1
# [6] = system: Saccharomyces cerevisiae BY4741 SeMeCo community; assay: z-score of subpopulation abundance vs DMSO median, subpopulation auxotrophic for LU; higher = larger share of this subpopulation than in DMSO controls; settings: 10 µM; 24 h; SM minimal medium; subpopulation (auxotrophy): LU
# Outline: as §1
# [7] = system: Saccharomyces cerevisiae BY4741 SeMeCo community; assay: z-score of subpopulation abundance vs DMSO median, subpopulation auxotrophic for LM; higher = larger share of this subpopulation than in DMSO controls; settings: 10 µM; 24 h; SM minimal medium; subpopulation (auxotrophy): LM
# Outline: as §1
# [8] = system: Saccharomyces cerevisiae BY4741 SeMeCo community; assay: z-score of subpopulation abundance vs DMSO median, subpopulation auxotrophic for HM; higher = larger share of this subpopulation than in DMSO controls; settings: 10 µM; 24 h; SM minimal medium; subpopulation (auxotrophy): HM
# Outline: as §1
# [9] = system: Saccharomyces cerevisiae BY4741 SeMeCo community; assay: z-score of subpopulation abundance vs DMSO median, subpopulation auxotrophic for HU; higher = larger share of this subpopulation than in DMSO controls; settings: 10 µM; 24 h; SM minimal medium; subpopulation (auxotrophy): HU
# Outline: as §1
# [10] = system: Saccharomyces cerevisiae BY4741 SeMeCo community; assay: z-score of subpopulation abundance vs DMSO median, subpopulation auxotrophic for UM; higher = larger share of this subpopulation than in DMSO controls; settings: 10 µM; 24 h; SM minimal medium; subpopulation (auxotrophy): UM
# Outline: as §1
# [11] = system: Saccharomyces cerevisiae BY4741 SeMeCo community; assay: z-score of subpopulation abundance vs DMSO median, subpopulation auxotrophic for HL; higher = larger share of this subpopulation than in DMSO controls; settings: 10 µM; 24 h; SM minimal medium; subpopulation (auxotrophy): HL
# Outline: as §1
# [12] = system: Saccharomyces cerevisiae BY4741 SeMeCo community; assay: z-score of subpopulation abundance vs DMSO median, subpopulation auxotrophic for HLU; higher = larger share of this subpopulation than in DMSO controls; settings: 10 µM; 24 h; SM minimal medium; subpopulation (auxotrophy): HLU
# Outline: as §1
# [13] = system: Saccharomyces cerevisiae BY4741 SeMeCo community; assay: z-score of subpopulation abundance vs DMSO median, subpopulation auxotrophic for HLM; higher = larger share of this subpopulation than in DMSO controls; settings: 10 µM; 24 h; SM minimal medium; subpopulation (auxotrophy): HLM
# Outline: as §1
# [14] = system: Saccharomyces cerevisiae BY4741 SeMeCo community; assay: z-score of subpopulation abundance vs DMSO median, subpopulation auxotrophic for HUM; higher = larger share of this subpopulation than in DMSO controls; settings: 10 µM; 24 h; SM minimal medium; subpopulation (auxotrophy): HUM
# Outline: as §1
# [15] = system: Saccharomyces cerevisiae BY4741 SeMeCo community; assay: z-score of subpopulation abundance vs DMSO median, subpopulation auxotrophic for LUM; higher = larger share of this subpopulation than in DMSO controls; settings: 10 µM; 24 h; SM minimal medium; subpopulation (auxotrophy): LUM
# Outline: as §1
# [16] = system: Saccharomyces cerevisiae BY4741 SeMeCo community; assay: z-score of subpopulation abundance vs DMSO median, subpopulation auxotrophic for HLUM; higher = larger share of this subpopulation than in DMSO controls; settings: 10 µM; 24 h; SM minimal medium; subpopulation (auxotrophy): HLUM
# Outline: as §1
# [17] = system: Saccharomyces cerevisiae BY4741 SeMeCo community; assay: z-score of subpopulation abundance vs DMSO median, subpopulation auxotrophic for H; higher = larger share of this subpopulation than in DMSO controls; settings: 10 µM; 24 h; SM minimal medium; subpopulation (auxotrophy): H
# Outline: as §1
SMILES,mean cell size [1],z-score of prototroph abundance [2],z-score of subpopulation abundance [3],z-score of subpopulation abundance [4],z-score of subpopulation abundance [5],z-score of subpopulation abundance [6],z-score of subpopulation abundance [7],z-score of subpopulation abundance [8],z-score of subpopulation abundance [9],z-score of subpopulation abundance [10],z-score of subpopulation abundance [11],z-score of subpopulation abundance [12],z-score of subpopulation abundance [13],z-score of subpopulation abundance [14],z-score of subpopulation abundance [15],z-score of subpopulation abundance [16],z-score of subpopulation abundance [17]
CC1(C)S[C@@H]2[C@H](NC(=O)C(c3ccccc3)S(=O)(=O)O)C(=O)N2[C@H]1C(=O)O (stereo partly specified) [Sulbenicillin Sodium],12.35 ± 0.08,-0.72,0.41,-0.32,1.09,1.06,-0.34,-0.06,0.51,1.5,0.63,0.86,3.16,0.43,0.65,1.16,–
C[C@H]1[C@H](NC(=O)/C(=N\OC(C)(C)C(=O)O)c2csc(N)n2)C(=O)N1S(=O)(=O)O [Aztreonam],12.5 ± 0.18,-0.5,0.26,0.74,-0.07,0.39,0.99,0.36,-0.08,0.13,0.25,0.52,1.34,-0.1,0.97,0.34,–
Cc1[nH]cnc1CN1CCc2c(c3ccccc3n2C)C1=O [Alosetron Hydrochloride],12 ± 0.2,-0.91,0.38,0.02,1.4,1.07,0.27,0.69,0.97,0.96,0,-0.13,0.08,0.46,-0.03,1.5,-0.22
CC1=C(C(=O)OC(C)C)C(c2cccc([N+](=O)[O-])c2)C(C(=O)OC2CN(C(c3ccccc3)c3ccccc3)C2)=C(N)N1 (stereo unspecified) [Azelnidipine],12.5 ± 0.34,-0.48,-0.27,-0.9,0.39,0.86,-0.63,0.77,1.39,0.01,-0.34,-0.12,0.09,0.26,0.01,-0.49,0.22
CC[C@H]1OC(=O)C[C@@H](O)[C@H](C)[C@@H](O[C@@H]2O[C@H](C)[C@@H](O[C@H]3C[C@@](C)(O)[C@@H](O)[C@H](C)O3)[C@H](N(C)C)[C@H]2O)[C@@H](CC=O)C[C@@H](C)C(=O)/C=C/C(C)=C/[C@@H]1CO[C@@H]1O[C@H](C)[C@@H](O)[C@@H](OC)[C@H]1OC [Tylosin],12.16 ± 0.07,-1.25,-0.28,1.29,0.25,0.45,1.45,0.74,0.26,0.88,2.73,0.34,0.99,1.06,1.17,0.01,–
CC(C)NNC(=O)c1ccncc1 [Iproniazid],12.4 ± 0.22,-0.56,-0.2,-0.39,1.2,1.04,0.08,-0.24,0.46,0.66,-0.1,0.8,-0.85,0.2,0.03,0.07,0.01
CC1=C(C(=O)O)N2C(=O)[C@@H](NC(=O)[C@H](N)c3ccc(O)cc3)[C@H]2SC1 [Cefadroxil hydrate],12.1 ± 0.2,0.8,-0.99,-0.28,-0.62,-0.23,-0.09,-0.79,-0.04,-0.45,-0.19,-0.42,-0.45,-0.39,-0.5,-0.33,0.01
O=C1OCCN1/N=C/c1ccc([N+](=O)[O-])o1 [Furazolidone],13.1 ± 0.18,3.52,1.9,2.57,-7.17,-5.41,1.07,0.39,-5.84,-6.39,2.14,-2.4,-0.06,-3.95,-2.42,-0.24,3.6
"OCc1ccc(Cl)cc1Cl [2,4-dichlorobenzyl alcohol]",12.32 ± 0.052,-0.15,-0.73,0.8,0.58,1.19,0.21,-0.64,-0.65,-0.17,0.12,0.04,0.03,-0.47,-0.03,0.69,0
Nc1ccc(S(=O)(=O)Nc2ccccn2)cc1 [Sulfapyridine],12.2 ± 0.13,0.95,0.24,-0.23,-0.03,-0.25,-0.18,-0.46,-0.55,-0.75,-0.68,-0.45,-0.9,-0.97,-0.73,-0.89,–
CN(C/C=C/C#CC(C)(C)C)Cc1cccc2ccccc12 [Terbinafine HCl],12.27 ± 0.088,-0.62,1.09,-0.84,1.03,0.54,-0.74,-0.78,0.89,1.94,-0.47,-0.09,-0.22,1.65,0.47,1,-0.56
NC(=NCCCCCCN=C(N)N=C(N)Nc1ccc(Cl)cc1)N=C(N)Nc1ccc(Cl)cc1 [Chlorhexidine?2HCl],11.38 ± 0.084,1.92,-3.42,0.63,-2.8,-1.64,0.28,-2.23,0.25,-3.13,2.14,3.88,0.93,-0.7,2.03,4.27,2.59
Nc1ccc(S(=O)(=O)c2ccc(N)cc2)cc1 [Dapson],12.5 ± 0.26,-0.54,0.68,0.59,0.04,0.91,0.51,0.93,0.31,0.45,0.32,0.22,-0.14,0.6,0.92,0.06,–
